# Measured values reported in the supplement of paper PMC12645437, “Orthogonal IMiD-Degron Pairs Induce Selective Protein Degradation in Cells” (ACS Chemical Biology, 2025).
# Over roughly 8,300 sequences, “log2 fold change of degron read counts, EGFP-low vs EGFP+ sorted cells (limma voom), compound-induced degradation” has its median near -1.1; the highest 2% begin near 3.2. The full list was thinned out, with the highest values kept by preference.
# T1: CRBN, Q96SW2
# T1 chain: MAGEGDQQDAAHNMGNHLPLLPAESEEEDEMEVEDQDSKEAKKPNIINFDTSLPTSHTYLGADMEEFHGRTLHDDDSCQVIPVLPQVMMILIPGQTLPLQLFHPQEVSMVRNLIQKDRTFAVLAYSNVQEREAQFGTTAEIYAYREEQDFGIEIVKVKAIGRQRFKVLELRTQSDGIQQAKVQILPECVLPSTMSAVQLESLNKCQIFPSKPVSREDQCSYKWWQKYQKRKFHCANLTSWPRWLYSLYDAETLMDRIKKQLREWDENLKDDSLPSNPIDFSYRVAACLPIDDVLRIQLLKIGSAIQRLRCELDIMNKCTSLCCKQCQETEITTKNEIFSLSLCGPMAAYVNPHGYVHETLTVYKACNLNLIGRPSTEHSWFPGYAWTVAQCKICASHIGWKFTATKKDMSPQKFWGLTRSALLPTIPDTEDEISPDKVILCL
# B1: 46F_47D_49P_50V_52G_53A_54E_55F_67L_, Q9UKT9 (peptide)
# chain: FDCPVCGAEFTQKGNLLRHIKL
# B2: 46F_47S_49D_50V_52G_53A_54A_55F_67L_, Q9UKT9 (peptide)
# chain: FSCDVCGAAFTQKGNLLRHIKL
# B3: 46L_47I_49E_50I_52G_53F_54T_55C_67L_, Q9UKT9 (peptide)
# chain: LICEICGFTCTQKGNLLRHIKL
# B4: 46F_47W_49E_50I_52G_53A_54D_55F_67L_, Q9UKT9 (peptide)
# chain: FWCEICGADFTQKGNLLRHIKL
# B5: 46F_47Q_49E_50I_52G_53R_54P_55F_67L_, Q9UKT9 (peptide)
# chain: FQCEICGRPFTQKGNLLRHIKL
# B6: 46F_47I_49E_50I_52G_53A_54D_55F_67L_, Q9UKT9 (peptide)
# chain: FICEICGADFTQKGNLLRHIKL
# B7: 46F_47G_49E_50I_52G_53A_54P_55F_67L_, Q9UKT9 (peptide)
# chain: FGCEICGAPFTQKGNLLRHIKL
# B8: 46F_47W_49E_50I_52G_53R_54P_55F_67L_, Q9UKT9 (peptide)
# chain: FWCEICGRPFTQKGNLLRHIKL
# B9: 46F_47W_49E_50I_52G_53A_54P_55F_67L_, Q9UKT9 (peptide)
# chain: FWCEICGAPFTQKGNLLRHIKL
# B10: 46F_47N_49E_50Q_52G_53A_54P_55F_67L_, Q9UKT9 (peptide)
# chain: FNCEQCGAPFTQKGNLLRHIKL
# B11: 46F_47I_49E_50I_52G_53A_54P_55F_67L_, Q9UKT9 (peptide)
# chain: FICEICGAPFTQKGNLLRHIKL
# B12: 46F_47Q_49E_50I_52G_53A_54P_55F_67L_, Q9UKT9 (peptide)
# chain: FQCEICGAPFTQKGNLLRHIKL
# B13: 46F_47N_49E_50I_52G_53A_54P_55F_67L_, Q9UKT9 (peptide)
# chain: FNCEICGAPFTQKGNLLRHIKL
# B14: 46F_47Q_49E_50I_52G_53A_54D_55F_67L_, Q9UKT9 (peptide)
# chain: FQCEICGADFTQKGNLLRHIKL
# B15: 46F_47N_49E_50I_52G_53A_54D_55F_67L_, Q9UKT9 (peptide)
# chain: FNCEICGADFTQKGNLLRHIKL
# B16: 46L_47Y_49N_50Q_52G_53F_54F_55C_67L_, Q9UKT9 (peptide)
# chain: LYCNQCGFFCTQKGNLLRHIKL
# B17: 46F_47F_49D_50I_52G_53A_54G_55F_67L_, Q9UKT9 (peptide)
# chain: FFCDICGAGFTQKGNLLRHIKL
# B18: 46F_47Q_49N_50Q_52G_53H_54I_55F_67L_, Q9UKT9 (peptide)
# chain: FQCNQCGHIFTQKGNLLRHIKL
# B19: 46F_47I_49N_50Q_52G_53A_54A_55F_67L_, Q9UKT9 (peptide)
# chain: FICNQCGAAFTQKGNLLRHIKL
# B20: 46L_47C_49E_50I_52G_53F_54N_55C_67L_, Q9UKT9 (peptide)
# chain: LCCEICGFNCTQKGNLLRHIKL
# B21: 46F_47E_49P_50I_52G_53A_54K_55F_67L_, Q9UKT9 (peptide)
# chain: FECPICGAKFTQKGNLLRHIKL
# B22: 46F_47S_49N_50I_52G_53A_54E_55F_67L_, Q9UKT9 (peptide)
# chain: FSCNICGAEFTQKGNLLRHIKL
# B23: 46F_47F_49E_50I_52G_53A_54P_55F_67L_, Q9UKT9 (peptide)
# chain: FFCEICGAPFTQKGNLLRHIKL
# B24: 46F_47V_49E_50I_52G_53A_54P_55F_67L_, Q9UKT9 (peptide)
# chain: FVCEICGAPFTQKGNLLRHIKL
# B25: 46F_47V_49E_50I_52G_53A_54M_55F_67L_, Q9UKT9 (peptide)
# chain: FVCEICGAMFTQKGNLLRHIKL
# B26: 46F_47Y_49E_50I_52G_53A_54D_55F_67L_, Q9UKT9 (peptide)
# chain: FYCEICGADFTQKGNLLRHIKL
# B27: 46F_47F_49E_50I_52G_53H_54P_55F_67L_, Q9UKT9 (peptide)
# chain: FFCEICGHPFTQKGNLLRHIKL
# B28: 46F_47Y_49E_50I_52G_53A_54P_55F_67L_, Q9UKT9 (peptide)
# chain: FYCEICGAPFTQKGNLLRHIKL
# B29: 46F_47M_49E_50I_52G_53H_54P_55F_67L_, Q9UKT9 (peptide)
# chain: FMCEICGHPFTQKGNLLRHIKL
# B30: 46F_47M_49E_50I_52G_53A_54D_55F_67L_, Q9UKT9 (peptide)
# chain: FMCEICGADFTQKGNLLRHIKL
# B31: 46F_47V_49E_50I_52G_53A_54D_55F_67L_, Q9UKT9 (peptide)
# chain: FVCEICGADFTQKGNLLRHIKL
# B32: 46F_47Y_49E_50Q_52G_53A_54P_55F_67L_, Q9UKT9 (peptide)
# chain: FYCEQCGAPFTQKGNLLRHIKL
# B33: 46F_47F_49E_50I_52G_53A_54D_55F_67L_, Q9UKT9 (peptide)
# chain: FFCEICGADFTQKGNLLRHIKL
# B34: 46F_47M_49E_50I_52G_53A_54P_55F_67L_, Q9UKT9 (peptide)
# chain: FMCEICGAPFTQKGNLLRHIKL
# Target: T1, CRBN, Q96SW2
# Experiment: log2 fold change of degron read counts, EGFP-low vs EGFP+ sorted cells (limma voom), compound-induced degradation; higher = more compound-induced degradation of the degron-EGFP fusion; degrons are variants of IKZF1/3 zinc finger 2; compound dose not given here
# Conditions: Jurkat, 18 h
# [1] = compound: compound 19 (5-tert-butyl-thalidomide)
# [2] = compound: compound 22 (5-morpholino-thalidomide)
# [3] = compound: compound 33 (diphenyl IMiD analogue)
# 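Also: pooled lentiviral library of zinc finger degron-EGFP fusions in mCherry-positive Jurkat cells, FACS-sorted after compound exposure, with degron abundance counted by next-generation sequencing.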
Sequence,log2 fold change of degron read counts [1],log2 fold change of degron read counts [2],log2 fold change of degron read counts [3],log2 fold change of degron read counts (compound: thalidomide)
B1,-0.42,-1.74,0.6,0.131
B2,1.56,1.45,1.14,-0.292
B3,0.795,2.24,2.34,3.13
B4,0.346,0.98,-0.492,-1.5
B5,-0.793,-0.383,-1.07,1.31
B6,-2.33,-0.887,-0.381,0.298
B7,1.88,0.802,-0.557,-0.51
B8,1.92,0.403,0.52,-0.912
B9,3.82,3.42,2.64,1.23
B10,-1.19,-2,-2.69,-2.17
B11,2.83,3.53,2.76,3.43
B12,3.69,3.61,2.03,3.72
B13,3.39,2.54,0.567,1.58
B14,-0.47,0.00637,1.29,3
B15,-1.15,-2.31,-1.14,-1.4
B16,-0.205,-0.821,-0.706,-0.795
B17,2.9,1.78,0.35,-0.766

Sequence,log2 fold change of degron read counts [1],log2 fold change of degron read counts [2],log2 fold change of degron read counts [3],log2 fold change of degron read counts (compound: thalidomide)
B18,-2.78,-2.92,-2.91,-2.7
B19,-2.19,-0.99,-0.297,-0.649
B20,-0.957,-1.02,0.0485,0.0948
B21,0.543,-0.648,0.0161,3
B22,-0.854,0.252,0.443,0.069
B23,3.4,3.34,2.28,1.95
B24,3.26,3.62,2.49,3.65
B25,0.202,0.968,1.67,2.16
B26,1.04,1.57,0.298,-1.13
B27,0.211,-0.726,-0.864,-1.23
B28,3.86,3.74,3.06,2.44
B29,-1.77,-1.41,0.426,-0.396
B30,-1.98,-1.6,1.99,-0.153
B31,-1.49,-0.553,-0.517,0.943
B32,1.97,1.06,0.568,-1.07
B33,0.436,1.48,-0.411,-0.679
B34,3.59,3.43,3.13,2.94
